CYP2C19 activ: increases human CYP2C19 enzyme activity. P33261. AID 1025. 96,000 tested, under 10 active. recombinant CYP2C19, luciferin-H EGE luminescence; active compounds read high; 0 = fully inhibited enzyme, 1 = untreated enzyme. activation factor at 5 µM;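 active = activation factor of at least 2 at 5 µM in the primary screen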
Target sequence (P33261 whole entry, looked up): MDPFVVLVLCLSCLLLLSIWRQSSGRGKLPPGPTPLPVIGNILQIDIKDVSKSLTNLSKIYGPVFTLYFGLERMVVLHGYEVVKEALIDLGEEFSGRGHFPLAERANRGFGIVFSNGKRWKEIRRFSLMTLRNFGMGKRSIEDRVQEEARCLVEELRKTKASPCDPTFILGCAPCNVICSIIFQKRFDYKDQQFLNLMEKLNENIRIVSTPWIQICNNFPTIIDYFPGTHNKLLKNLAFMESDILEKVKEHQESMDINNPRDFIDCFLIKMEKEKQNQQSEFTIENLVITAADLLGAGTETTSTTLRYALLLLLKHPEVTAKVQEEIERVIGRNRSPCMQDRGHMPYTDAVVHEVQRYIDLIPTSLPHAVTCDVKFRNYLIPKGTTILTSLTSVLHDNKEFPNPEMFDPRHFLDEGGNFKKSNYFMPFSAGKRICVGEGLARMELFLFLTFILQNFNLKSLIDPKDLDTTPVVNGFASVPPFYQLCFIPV
CYP2C9 inhib: inhibitors of human CYP2C9; P11712; CYP2C9 Supersomes, luciferin-H conversion, luminescence; inhibition, % at 5 µM; hit rate 20% among 96,000;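 active = blocking of liver enzyme CYP2C9 beyond about 50% at 5 µM, limit read from the data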
PostGolgi yeast: growth inhibition of a yeast mutant, post-Golgi transport screen. post-Golgi transport phenotypic cell assay. inhibition, % at 10 µM. hit rate 0.9% among 98,000;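 note: yeast cells grown in 1536-well plates; yeast grown about 18 h at 30C before absorbance read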
CYP2C19 inh: blocks human cytochrome P450 2C19. AID 778. inhibition, % at 5 µM. hit rate 21% among 96,000. P33261. CYP2C19 Supersomes, luciferin-H EGE luminescence, 30 min;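 active = CYP2C19 inhibition above a set limit at 5 µM in the primary screen, cut at about 50% in these data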
PostGolgi ctrl: growth of the yeast control strain, post-Golgi counter-screen; efflux-deficient yeast background strain, growth absorbance A615, 16 h; inhibition, % at 10 µM; hit rate 5% among 98,000
CYP2C9 act: activators of human CYP2C9 | P11712 | recombinant CYP2C9, luciferin-H conversion, luminescence; active compounds read high; factor 1 = untreated enzyme, 0 = blocked | activation factor at 5 µM | hit rate 1.4% among 96,000 | AID 1024;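 active = activation factor of 2 or more for CYP2C9 at a 5 µM dose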
Of the large screens only hits and unclear results are named; the others gave an inactive call. This is a sample that favours compounds with a hit; in the whole collection about 32% have one here. Cut-off read from the data, not from the text of the source, unless noted: active = inhibition above about 30%; inactive = the rest.

Cc1ccc(N(CC(=O)NC2CCCC2)C(=O)CCCC(=O)Nc2ccccn2)cc1C	CYP2C9 inhib 55.8, CYP2C19 inh 55.6
O=C(CCN1CCc2ccccc2C1)Nc1ccc(F)cc1	CYP2C19 inh 61.0
CCN1CCN(S(=O)(=O)c2ccc(Cl)c(C(=O)Nc3nnc(CC(C)C)s3)c2)CC1	none
O=S(=O)(NCCc1ccccc1)c1cccc2nsnc12	CYP2C9 inhib 59, CYP2C19 inh 99
Cc1csc(NC(=O)Cn2cnnn2)n1	none
c1ccc(-c2n[nH]c3ccccc23)cc1	none
CCC(=O)Nc1ccccc1C(=O)OCC(=O)c1ccccc1	CYP2C9 inhib 91, CYP2C19 inh 73
COc1cccc(C2c3c(-c4cc(Cl)c(C)cc4O)n[nH]c3C(=O)N2Cc2cccnc2)c1 (stereo unspecified)	CYP2C9 inhib 72
Cc1cccc(NC(=O)C2CCCN(C(=O)Nc3ccccc3)C2)c1C (stereo unspecified)	none
CCn1c2ccccc2c2cc(NC(=O)CSc3nnc(-c4cccc(Cl)c4)o3)ccc21	none
CCOC(=O)N1CCN(C(=O)c2ccc(Cl)c(S(=O)(=O)N3CCOCC3)c2)CC1	none
Cc1nc(SCc2cccc(F)c2)[nH]c(=O)c1C#N	CYP2C9 inhib 75
O=C(CN(C1CCCCC1)S(=O)(=O)c1ccc(Cl)cc1)NCc1cccnc1	CYP2C9 inhib 92.4, CYP2C19 inh 100.1
CN(C(=O)c1ccc(=O)[nH]c1)C1(C(=O)NC2CCCCC2)CCCCC1	none
COc1cccc(OCc2nc3ccccc3c(=O)n2N)c1	PostGolgi ctrl 31
Nc1ccccc1SCC(=O)N1CCc2ccccc21	CYP2C19 inh 76
CCOc1ccc(N(CC(=O)Nc2nccs2)S(=O)(=O)c2c(C)noc2C)cc1	CYP2C9 inhib 64, CYP2C19 inh 71
CCOc1ccccc1NC(=O)CCS(=O)(=O)c1cccc2nonc12	CYP2C19 inh 67
COc1ccc2cc3cc(C(=O)NCCCN4CCOCC4)oc3nc2c1	none
Cc1ccc(C(=O)COC(=O)CCC(=O)NC2CCCCC2)cc1C	none
C=CCc1cccc2cc(C(=O)NCc3ccc(C(=O)OCC)o3)c(=O)oc12	none
Cn1c(=O)c2nc(-c3ccc(Cl)cc3Cl)oc2c2ccccc21	none (no result: CYP2C19 activ, CYP2C9 inhib, CYP2C19 inh, CYP2C9 act)
COc1ccc(Cl)cc1C(=O)Nc1ccccc1N1CCN(C(=O)C(C)C)CC1	CYP2C9 inhib 68.5, CYP2C19 inh 67.5, PostGolgi ctrl 53.7
O=C(NCCC1=CCCCC1)C1CCCN(S(=O)(=O)c2cnc[nH]2)C1 (stereo unspecified)	CYP2C9 inhib 66.2, CYP2C19 inh 95.8
Cc1ccc(CN(Cc2cc3cccc(C)c3[nH]c2=O)C(=O)N(C)C)cc1	CYP2C19 inh 52 (no result: PostGolgi yeast, PostGolgi ctrl)
CCOc1ccc(N(CC(=O)NCc2ccccc2)S(=O)(=O)c2c(C)noc2C)cc1	CYP2C19 inh 91
CCOC(=O)c1cnc(-n2cc(C)cn2)nc1Nc1ccccc1OCC	none
Cc1ccc(NCc2nnc(SCC(=O)c3ccccc3)n2Cc2ccco2)c(C)c1	CYP2C9 inhib 80.9, CYP2C19 inh 84.1
CCOC(=O)c1cc(-c2ccc(C#N)cc2)nc2c1c(C)nn2CCC#N	CYP2C9 inhib 52
CC(C)(C)c1ccc(C(=O)N/N=C/c2cccc(Cl)c2)cc1	CYP2C19 inh 76
COc1ccccc1-c1nc(-c2ccc(C)nc2OC)no1	CYP2C19 inh 61.5
O=C(c1ccco1)N1CCN(S(=O)(=O)c2ccc(Oc3ccccc3)cc2)CC1	CYP2C9 inhib 84.4, CYP2C19 inh 53.7
O=C1Nc2ccccc2OC1CC(=O)N1CCCC1 (stereo unspecified)	none
c1ccc(OCCSc2nnc3sc4ccccc4n23)cc1	none
COC(=O)c1ccnc(/C=N/O)c1	none (no result: CYP2C19 activ, CYP2C9 inhib, CYP2C19 inh, CYP2C9 act)
CS(=O)(=O)N(Cc1ccccc1)c1ccc(C(=O)NCc2ccccc2)cc1	CYP2C9 inhib 53, CYP2C19 inh 62
COC(=O)c1ccc(C2C(Oc3ccc(OC)cc3)C(=O)N2CCc2ccc(F)cc2)cc1 (stereo unspecified)	CYP2C19 inh 56.2
CC(C)CC(=O)Nc1ccc(N2CCOCC2)cc1	none
Cc1onc(-c2ccccc2)c1C(=O)Nc1ccc2c(C)cc(=O)oc2c1	none
CCOC(=O)Cn1cc(/C=N/NC(=O)c2ccc(C#N)cc2F)c2ccccc21	CYP2C9 inhib 74.9
CCc1nc(SCC(=O)Nc2cc(C)on2)c2c(C)c(C)sc2n1	none
O=C(CN(C(=O)Cn1nnc(-c2cccs2)n1)c1ccc2c(c1)OCCO2)NC1CCCCC1	CYP2C9 inhib 99, CYP2C19 inh 60
Cc1ccc2cc(CN(CC3CCCO3)C(=O)C(C)C)c(=O)[nH]c2c1 (stereo unspecified)	none (no result: CYP2C19 activ, CYP2C9 inhib, CYP2C19 inh, CYP2C9 act)
CCOc1cc(-c2cc(-c3ccc(N)cc3)nc(N)c2C#N)ccc1O	CYP2C9 inhib 88.8, CYP2C19 inh 69.5
O=S(=O)(c1cccs1)N1CN(CC2CCCO2)c2nc3ccccc3nc21 (stereo unspecified)	none
O=C1NCCCC1C(=O)N1CCN(C(c2ccccc2)c2ccccc2)CC1 (stereo unspecified)	none (no result: PostGolgi yeast, PostGolgi ctrl)
CCC(=O)Nc1cc(-c2nn(C)c(=O)c3ccccc23)ccc1N1CCCCC1	CYP2C9 inhib 80.7
O=C(NC1(C(F)(F)F)NC(=O)N(Cc2cccnc2)C1=O)c1ccc(F)cc1 (stereo unspecified)	none
CCn1c(NC(=O)Nc2ccccc2OC)nc2ccccc21	none
CCOC(=O)c1sc(NC(=O)CSc2nnnn2-c2ccc(C)cc2)c(C(=O)OCC)c1C	CYP2C9 inhib 80
COc1ccc(S(=O)(=O)CCC(=O)NCCc2ccc(Cl)cc2)cc1	CYP2C9 inhib 71, CYP2C19 inh 71
N#CC1(Cc2ccc(Cl)cc2)c2ccccc2C=CN1C(=O)c1ccccc1 (stereo unspecified)	CYP2C9 inhib 93, CYP2C19 inh 96
O=C(N1CCOCC1)N1c2ccccc2Sc2ccccc21	CYP2C19 inh 55
O=C(CN(Cc1ccccc1F)C(=O)Cn1nnc(-c2cccs2)n1)NCC1CCCO1 (stereo unspecified)	CYP2C9 inhib 63, CYP2C19 inh 68
CCC(CO)n1cnnc1-c1ccncc1 (stereo unspecified)	none
Cc1cccc(NC(=S)NC(=O)CCc2ccccc2)c1	none
CCCc1[nH]n(-c2nc3ccccc3s2)c(=O)c1C=NCC(C)C	CYP2C9 inhib 51
O=C(NNS(=O)(=O)c1ccccc1)c1ccncc1	none
COC(=O)c1cn(NC(=O)c2ccncc2)c(=O)c2ccccc12	CYP2C9 inhib 62
O=C(CCn1cccc1)Nc1ccc(F)cc1	CYP2C19 inh 61.5
Cc1sc(NC(=O)CSc2nnc3scc(-c4ccccc4)n23)c(C#N)c1C	none
COc1cccc(-c2nnc3sc(-c4ccccn4)nn23)c1	CYP2C19 inh 63

Source: PubChem (several laboratories)
